Calls of active or inactive are those of the source.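 The calls were made as follows, unless noted: active = fluorescence slope after compound addition differing from the mean of all screened samples at 99.7% confidence, in either direction; inactive = the rest.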
Experiments:
[1] = inhibitors of TNFa-induced NFkB p65 translocation, primary screen, imaging, HUVEC, MLSMR starter and 10KST1 sets (AID 438;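 active = inhibition above 20% together with a positive visual image hit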;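 also: compound added about 3h40 before a 20 min TNFalpha stimulation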;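 as to inhibition: signal is the nuclear over cytoplasmic p65 intensity ratio per well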); conditions: HUVEC TNFa-induced p65 nuclear translocation; cell count: measured here: nuclei count (cytotoxicity indicator), at 2.08 µM; inhibition: at 2 µM, stronger effect = higher value, 0% TNFa-plus-vehicle, 100% no-TNFa wells
[2] = reduction of polyQ htt aggregates in cells – imaging, exon1htt(103Q)mCFP cells, high-content imaging, primary screen (AID 483;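 active = visual image review flags a hit and inhibition of aggregation exceeds 20%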;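 also: compound exposure lasted 3 days before fixation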;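 as to nuclei count: percent of the per-plate median nuclei count of sample wells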); conditions: exon1htt(103Q)mCFP cell line, aggregate imaging, at 2 µM; inhibition of aggregation: stronger effect = higher value; nuclei count: measured here: cell count, toxicity
[3] = endothelial E-selectin expression blockers – imaging, HUVEC, immunofluorescence, MLSMR starter and 10KST1 sets, primary screen (AID 487;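 active = visually confirmed hit in the image check and inhibition above 20%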;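 as to inhibition: signal is fraction of cell area covered by stained E-selectin grains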;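 as to nuclei count: 100% = median nuclei count of all wells on the same plate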); conditions: HUVEC TNFalpha-induced E-selectin immunofluorescence imaging, at 2 µM; inhibition: stronger effect = higher value; nuclei count: measured here: cell number, toxicity
[4] = target: Voltage-gated potassium channel subunit beta-2 (Rattus norvegicus) (UniProt P62483); assay: inhibitors of rat Kvbeta2 reductase activity – biochemical, NADPH fluorescence, primary screen (AID 622;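 active = fluorescence slope higher than the sample average by over 3 SD, cut at about -0.22 in these data, passing the limit was not always enough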;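 also: slope of raw intensity against log time taken from 70 to 1610 s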); conditions: recombinant KvBeta, 4-cyanobenzaldehyde reduction, at 10 µM, stronger effect = higher value
[5] = target: Voltage-gated potassium channel subunit beta-2 (Rattus norvegicus) (UniProt P62483); assay: enhancers of rat Kvbeta2 NADPH turnover – biochemical, NADPH fluorescence, primary screen (AID 623;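 active = NADPH fluorescence slope more negative than the mean of all samples by about 3 SD, 99.7% confidence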;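 also: fluorescence intensity change per second fitted from 20 to 320 s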); conditions: Recombinant KvBeta, NADPH fluorescence decrease slope, 10 min; at 10 µM; stronger effect = lower value
[6] = target: Alpha-2C adrenergic receptor (Homo sapiens) (UniProt P18825); assay: compounds altering alpha2C-coupled GIRK flux – cell-based, HEK293 alpha2C/GIRK1/2, thallium flux, primary screen (AID 624); conditions: thallium flux BTC fluorescence, at 10 µM, actives lie on both sides;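 also: slope of fluorescence ratio to pre-addition baseline per second over 15 to 24 s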
[7] = blockers of RIG-like receptor reporter activation – cell-based, Sendai virus stimulus, luciferase, 10K MLSCN set, TLR/RLR signaling modifier project, primary screen (AID 602276;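 active = inhibition at or above 50% at 10 µM; inactive = inhibition below 50%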;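 also: firefly luciferase from ISG56 promoter only with Renilla not read in this screen; 0% = Sendai virus plus DMSO and 100% = medium plus DMSO without virus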); conditions: HEK293 RL24 IRF3 luciferase reporter, at 10 µM, stronger effect = higher value
[8] = TLR3 IRF3 reporter activation blockers – cell-based, poly I:C stimulus, luciferase, 10K MLSCN set, primary screen (AID 602277;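 active = inhibition of the reporter signal at or above 50%; inactive = inhibition below 50%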); conditions: HEK293-TLR3 RL24 IRF3 luciferase reporter, at 10 µM, stronger effect = higher value

Chain of Alpha-2C adrenergic receptor (Homo sapiens) (P18825 whole entry, looked up): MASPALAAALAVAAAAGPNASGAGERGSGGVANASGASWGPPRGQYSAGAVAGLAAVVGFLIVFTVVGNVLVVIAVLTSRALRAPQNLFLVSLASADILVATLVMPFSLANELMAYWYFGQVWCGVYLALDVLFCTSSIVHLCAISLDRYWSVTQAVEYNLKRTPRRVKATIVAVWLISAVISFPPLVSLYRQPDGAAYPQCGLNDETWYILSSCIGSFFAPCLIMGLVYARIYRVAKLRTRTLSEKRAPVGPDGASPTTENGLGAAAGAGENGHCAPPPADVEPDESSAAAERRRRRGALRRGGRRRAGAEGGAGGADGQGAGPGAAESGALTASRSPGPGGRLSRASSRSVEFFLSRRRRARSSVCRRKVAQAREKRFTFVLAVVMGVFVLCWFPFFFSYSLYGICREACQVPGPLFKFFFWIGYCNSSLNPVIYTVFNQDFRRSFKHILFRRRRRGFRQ
Chain of Voltage-gated potassium channel subunit beta-2 (Rattus norvegicus) (P62483 whole entry, looked up): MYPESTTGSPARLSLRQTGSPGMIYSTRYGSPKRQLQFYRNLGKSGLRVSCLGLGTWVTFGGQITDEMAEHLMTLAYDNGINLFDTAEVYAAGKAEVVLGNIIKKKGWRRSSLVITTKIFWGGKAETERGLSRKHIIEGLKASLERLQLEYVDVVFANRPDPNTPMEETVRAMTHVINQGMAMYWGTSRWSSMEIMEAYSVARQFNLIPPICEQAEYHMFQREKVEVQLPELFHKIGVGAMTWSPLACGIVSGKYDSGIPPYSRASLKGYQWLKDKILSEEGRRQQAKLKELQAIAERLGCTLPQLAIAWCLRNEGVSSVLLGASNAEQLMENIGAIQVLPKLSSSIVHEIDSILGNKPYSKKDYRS

Structure (SMILES) | cell count [1] | inhibition [1] | inhibition of aggregation [2] | nuclei count [2] | inhibition [3] | nuclei count [3] | fluorescence slope [4] | NADPH fluorescence slope [5] | slope [6] | inhibition [7] | inhibition [8]
CC(C)Cc1nnc(NS(=O)(=O)c2ccc(Cl)cc2)s1 | 652 | 5.4% (inactive) | -9.3% (inactive) | 112% | -21.2% (inactive) | 112% | -0.541 (inactive) | 4.8e-06 (inactive) | 0.0081 (inactive) | 12.6% (inactive) | 27.6% (inactive)
CCOC(=O)CNC(=O)CSc1nnnn1-c1cc(C)ccc1C | 355 | -3.6% (inactive) | 14.6% (inactive) | 89.4% | 51.5% (inactive) | 82% | -0.533 (inactive) | 3e-05 (inactive) | 0.00704 (inactive) | 4.69% (inactive) | 10.9% (inactive)
C=CCOc1nc2c(c(=O)n(C)c(=O)n2C)n1C | 339 | 1% (inactive) | -1.3% (inactive) | 113% | 0.3% (inactive) | 119% | -0.444 (inactive) | -4.9e-05 (inactive) | 0.00278 (inactive) | 6.05% (inactive) | 34.1% (inactive)
Cc1ccccc1Cn1ccc(NC(=O)c2onc(C)c2Cl)n1 | 654 | -1.6% (inactive) | 28.9% (inactive) | 118% | -52.1% (inactive) | 106% | -0.425 (inactive) | -4.5e-05 (inactive) | 0.00472 (inactive) | -15.7% (inactive) | -37% (inactive)
Cc1ccc(C(=O)N2CCCC(c3nc4c(nnn4Cc4ccccc4)c(=O)[nH]3)C2)cc1 (centres undefined) | 671 | -6.5% (inactive) | -2.8% (inactive) | 118% | -44.4% (inactive) | 104% | -0.38 (inactive) | -5.9e-05 (inactive) | 0.00676 (inactive) | 13.8% (inactive) | 21.2% (inactive)
O=C(Nc1cnn(Cc2ccc(Cl)cc2Cl)c1)c1noc2c1CCCC2 | 510 | -7.6% (inactive) | 33.3% (active) | 57.6% | -22.8% (inactive) | 99.5% | -0.569 (inactive) | -2.6e-05 (inactive) | 0.00522 (inactive) | -3.18% (inactive) | -25.5% (inactive)
COc1cccc(C(=O)NCc2nnc(SCC(=O)Nc3nccs3)n2-c2ccccc2)c1 | 756 | -9.1% (inactive) | -1.7% (inactive) | 120% | -20.4% (inactive) | 107% | -0.626 (inactive) | 1.6e-05 (inactive) | 0.0057 (inactive) | 10.5% (inactive) | 35.1% (inactive)
C=CCn1c(SC(C)C(=O)NC2(C#N)CCCCC2)nnc1-c1ccc(OC)cc1 (centres undefined) | 612 | 9.9% (inactive) | 6.2% (inactive) | 95% | -154% (inactive) | 94% | -0.594 (inactive) | -3.3e-05 (inactive) | 0.00361 (inactive) | 22.5% (inactive) | 21.6% (inactive)
CCOc1ccc(NC(=O)CSc2nnc(Cc3cccn3C)n2-c2ccc(OC)cc2)cc1 | 366 | -0.3% (inactive) | 0.9% (inactive) | 98% | -103% (inactive) | 117% | -0.489 (inactive) | 1.6e-05 (inactive) | 0.0062 (inactive) | -4.09% (inactive) | -3.93% (inactive)
CC(=O)c1c(C)[nH]c(C(=O)N2CCN(C(=O)c3ccco3)CC2)c1C | 233 | -19.9% (inactive) | 9.5% (inactive) | 94.7% | -98.1% (inactive) | 120% | -0.537 (inactive) | 9e-06 (inactive) | 0.00697 (inactive) | -22.5% (inactive) | 10.9% (inactive)
Cc1c(NC(=O)CSc2nnc3sc4ccccc4n23)c(=O)n(-c2ccccc2)n1C | 655 | 1% (inactive) | 16.2% (inactive) | 98.3% | -24.3% (inactive) | 101% | -0.555 (inactive) | 6.7e-05 (inactive) | 0.00649 (inactive) | 19.4% (inactive) | 24.6% (inactive)
CCOC(=O)C1=C(O)C(=O)N(c2ccc(S(N)(=O)=O)cc2)C1c1ccccc1 (centres undefined) | 431 | -0.4% (inactive) | -10.8% (inactive) | 108% | -31.8% (inactive) | 117% | -0.61 (inactive) | -1.5e-05 (inactive) | 0.00391 (inactive) | 2.23% (inactive) | -14.6% (inactive)
COCCNC(=O)c1snc2ccc(Cl)cc12 | 375 | 6.7% (inactive) | 4.9% (inactive) | 89.8% | -175% (inactive) | 97.3% | -0.563 (inactive) | 3.8e-05 (inactive) | 0.00546 (inactive) | -23.6% (inactive) | -62.4% (inactive)
COC(=O)CSc1ncccc1-c1nc2ccccc2[nH]1 | 473 | -4.5% (inactive) | -2% (inactive) | 111% | -48.5% (inactive) | 99.2% | -0.512 (inactive) | 3.1e-05 (inactive) | 0.00493 (inactive) | -16.6% (inactive) | -32.8% (inactive)
Nc1nc(SCc2nc3scc(-c4cccs4)c3c(=O)[nH]2)n[nH]1 | 473 | 3.8% (inactive) | 10.7% (inactive) | 103% | -112% (inactive) | 116% | -0.432 (inactive) | 8.2e-06 (inactive) | 0.00447 (inactive) | 1.51% (inactive) | 4.54% (inactive)
Cc1cc(C)n(S(=O)(=O)c2cc(C(=O)O)c(Cl)cc2Cl)n1 | 432 | -0.5% (inactive) | -10.2% (inactive) | 110% | -83.9% (inactive) | 98.4% | -0.387 (inactive) | 4.4e-06 (inactive) | 0.00497 (inactive) | 13.3% (inactive) | 10.3% (inactive)
CCCC(CCC)C(=O)NCCN1CCOCC1 | 412 | -2% (inactive) | 6.3% (inactive) | 97% | -22.1% (inactive) | 90.6% | -0.494 (inactive) | -3.5e-05 (inactive) | 0.0054 (inactive) | 11% (inactive) | 28.6% (inactive)
COc1cccc(CNC(=O)CCS(=O)(=O)c2cccc3nsnc23)c1 | 667 | -6.5% (inactive) | -34.5% (inactive) | 112% | 8.1% (inactive) | 109% | -0.513 (inactive) | -3.9e-05 (inactive) | 0.00504 (inactive) | 13.8% (inactive) | 24.3% (inactive)
COc1ccc(N2CCN(CCCNC(=O)C3CCCN(S(=O)(=O)c4cnc[nH]4)C3)CC2)cc1 (centres undefined) | 604 | 33.9% (active) | -29.9% (inactive) | 89.3% | -87.7% (inactive) | 122% | -0.537 (inactive) | -5.9e-06 (inactive) | 0.0058 (inactive) | -10.4% (inactive) | 17.4% (inactive)

Reference: PubChem BioAssay
